Measurements: PubChem BioAssay (Tox21)
Values joined by “and” are separate entries in the source; they are usually repeats but may differ in a detail not shown here. Equal values may be shown once. A number with no mark means an inactive call. Inconclusive results are not listed. A call without a number means that no potency is given here. Active and inactive are the calls of the source. Unless noted, calls follow the shape of the dose curve; as a rule, active = well fitted curve in the direction sought with a large enough effect in the repeat runs; inconclusive = weak or mixed curves; inactive = no such curve, though single readings can be large; an effect the other way counts as inactive or inconclusive.

Columns and labels:
[1] = qHTS assay to identify small molecule antagonists of the estrogen related receptor (ERR) signaling pathway from Tox21 library - cell viability counter screen (AID 1224834); also: nearly all actives have a fitted effect of over 30% in size; also: potency is read from the fitted curve at half-maximal effect
In short: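 ERR reporter cells were plated 6 h before compound addition, then exposed to test compounds in DMSO for 17.5 h at 37 C. Viability was read as CellTiter-Fluor fluorescence after a 30-minute incubation at 37 C.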

[2] = target: Luciferin 4-monooxygenase (Photinus pyralis) (UniProt P08659); experiment: qHTS assay to identify small molecule inhibitors of firefly luciferase (AID 1224835); also: nearly all actives have a fitted effect of over 25% in size; also: potency is read from the fitted curve at half-maximal effect
Luciferin 4-monooxygenase (Photinus pyralis), sequence (P08659 whole entry, looked up): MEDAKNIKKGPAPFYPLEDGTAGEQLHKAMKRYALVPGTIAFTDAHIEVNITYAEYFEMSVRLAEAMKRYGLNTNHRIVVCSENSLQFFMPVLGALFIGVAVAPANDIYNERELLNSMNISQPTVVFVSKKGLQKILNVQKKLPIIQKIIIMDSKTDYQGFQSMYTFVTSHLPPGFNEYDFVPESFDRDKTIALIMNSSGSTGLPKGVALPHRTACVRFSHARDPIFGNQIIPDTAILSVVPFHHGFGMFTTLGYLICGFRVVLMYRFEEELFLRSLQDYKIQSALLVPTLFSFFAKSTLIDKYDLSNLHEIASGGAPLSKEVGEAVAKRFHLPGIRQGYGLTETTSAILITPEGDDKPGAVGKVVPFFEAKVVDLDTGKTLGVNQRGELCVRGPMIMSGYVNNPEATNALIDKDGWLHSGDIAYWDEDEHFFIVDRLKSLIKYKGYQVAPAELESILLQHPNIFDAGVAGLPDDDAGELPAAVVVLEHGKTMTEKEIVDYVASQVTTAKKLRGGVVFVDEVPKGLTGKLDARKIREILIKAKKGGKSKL
In short: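 Quantitative HTS format; KM concentrations of both substrates. Purified P. pyralis FLuc activity quantified from luminescence images.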

[3] = qHTS assay to identify small molecule agonists of the constitutive androstane receptor (CAR) signaling pathway - cell viability counter screen (AID 1224836); also: nearly all actives have a fitted effect of over 45% in size; also: potency is read from the fitted curve at half-maximal effect
In short: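 Compound titrations (15 concentrations) went onto HepG2-CYP2B6-hCAR cells 4 h after seeding, alongside PK11195 at a final 0.75 uM; a 23 h, 37 C/5% CO2 incubation preceded CellTiter-Fluor viability measurement.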

[4] = qHTS assay to identify small molecule antagonists of the constitutive androstane receptor (CAR) signaling pathway - cell viability counter screen (AID 1224837); also: nearly all actives have a fitted effect of over 45% in size; also: potency is read from the fitted curve at half-maximal effect
In short: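 HepG2 cells stably expressing hCAR and a CYP2B6-2.2kb reporter were plated and pre-incubated 4 hr at 37 C/5% CO2, then given compounds at 15 concentrations plus 50 nM CITCO (final). After 23 hr, viability was read by CellTiter-Fluor fluorescence.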

[5] = qHTS assay to identify small molecule antagonists of the estrogen related receptor signaling pathway with the pleiotropic PPARgamma coactivator (PGC) from Tox21 10K library - cell viability counter screen (AID 1224840; active = well fitted cell-killing curve with a large enough effect in the repeat runs, not every such curve was filed as active; also: nearly all actives have a fitted effect of over 40% in size; also: potency is read from the fitted curve at half-maximal effect)
In short: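 PGC/ERR cells were seeded at 2,000 cells/well and left 6 hours at 37 C/5% CO2 before pin-tool addition of compounds in DMSO. After 17.5 hours at 37 C, CellTiter-Fluor was added and fluorescence read 30 minutes later.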

[6] = target: Thyrotropin receptor (Homo sapiens) (UniProt P16473); experiment: qHTS assay to identify small molecule agonists of the thyroid stimulating hormone receptor (TSHR) signaling pathway (AID 1224843; calls by dose curve; also: nearly all actives have a fitted effect of over 45% in size)
Thyrotropin receptor (Homo sapiens), sequence (P16473 whole entry, looked up): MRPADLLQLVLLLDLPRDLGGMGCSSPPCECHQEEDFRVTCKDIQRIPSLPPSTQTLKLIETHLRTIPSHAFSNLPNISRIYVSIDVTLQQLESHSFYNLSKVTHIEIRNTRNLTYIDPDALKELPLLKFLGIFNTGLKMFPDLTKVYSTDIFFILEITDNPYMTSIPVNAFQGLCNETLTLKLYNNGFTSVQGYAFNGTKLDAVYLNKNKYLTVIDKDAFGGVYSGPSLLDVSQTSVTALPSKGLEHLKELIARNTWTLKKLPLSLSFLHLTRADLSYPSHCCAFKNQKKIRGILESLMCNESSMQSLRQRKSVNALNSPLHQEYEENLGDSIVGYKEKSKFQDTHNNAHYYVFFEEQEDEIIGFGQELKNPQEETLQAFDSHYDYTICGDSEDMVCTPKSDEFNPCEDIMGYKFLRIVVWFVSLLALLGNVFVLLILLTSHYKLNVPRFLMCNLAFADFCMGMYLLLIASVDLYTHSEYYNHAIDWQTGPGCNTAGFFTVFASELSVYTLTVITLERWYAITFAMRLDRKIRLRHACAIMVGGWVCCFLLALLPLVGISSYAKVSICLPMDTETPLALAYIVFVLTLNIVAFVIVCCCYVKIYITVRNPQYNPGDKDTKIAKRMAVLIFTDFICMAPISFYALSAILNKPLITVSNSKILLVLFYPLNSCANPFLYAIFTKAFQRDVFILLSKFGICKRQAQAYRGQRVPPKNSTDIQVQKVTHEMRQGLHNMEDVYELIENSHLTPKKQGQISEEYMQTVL
In short: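 Cell line HEK293 with TSHR; density 800/well. Exposure 30 min RT. Readout HTRF cAMP (cAMP-d2/anti-cAMP-cryptate), 1 h RT before reading.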

[7] = qHTS assay to identify small molecule agonists of the hypoxia (HIF-1) signaling pathway - cell viability counter screen (AID 1224844; calls by dose curve; also: nearly all actives have a fitted effect of over 50% in size; also: potency is read from the fitted curve at half-maximal effect)
In short: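 HRE-bla ME-180 cells in medium with 0.5% dialyzed FBS were preincubated 5 hrs at 37C, exposed to compounds for 17 hrs, then viability was read as CellTiter-Glo luminescence after 30 min at room temperature, in the reporter wells.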

[8] = qHTS assay to identify small molecule agonists of H2AX (AID 1224845; active = well fitted activation curve with a large enough effect in the signal ratio in the repeat runs, not every such curve was filed as active; the % refers to the signal ratio; also: potency is read from the fitted curve at half-maximal effect)
In short: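 Wild-type CHO-K1 cells plated overnight, then exposed 3 hr at 37C to compounds at 15 concentrations (0.76% DMSO). Lysed, then HTRF anti-pH2AX(S139)-cryptate/anti-H2AX-d2 detection after 24 hr at room temperature; emissions 665 and 620 nm.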

[9] = qHTS assay to identify small molecule agonists of the hypoxia (HIF-1) signaling pathway (AID 1224846; active = well fitted activation curve with a large enough effect in the signal ratio in the repeat runs, not every such curve was filed as active; the % refers to the signal ratio)
In short: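 HRE-bla ME-180 cells (beta-lactamase reporter under hypoxia response element) were plated at 2,000 cells/well in medium with 0.5% dialyzed FBS, rested 5 hrs, then given compounds in DMSO for 17 hrs at 37C, 5% CO2. Reporter induction was read with CCF4-AM FRET substrate.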

[10] = qHTS assay to identify small molecule agonists of H2AX - cell viability counter screen (AID 1224847; calls by dose curve; also: nearly all actives have a fitted effect of over 30% in size; also: potency is read from the fitted curve at half-maximal effect)
In short: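 Read-out: CellTiter-Glo luminescence, 30 min RT. Cells: wild-type CHO-K1, 1000/well, 10% FBS, plated overnight at 37C. Treatment: 15 concentrations, 3 hr, 37C, 0.76% DMSO.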

[11] = qHTS RealTime-Glo MT Cell Viability Assay in HepG2 cells - 24 hour (AID 1224867); also: nearly all actives have a fitted effect of over 50% in size; also: potency is read from the fitted curve at half-maximal effect
In short: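 Compound treatment began 5 h after plating HepG2 cells (600/well) with NanoLuc luciferase and prosubstrate. Plates stayed at 37 C for 40 h; luminescence was captured at six time points, 0 h through 40 h.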

[12] = qHTS RealTime-Glo MT Cell Viability Assay in HEK293 cells - 32 hour (AID 1224868); also: nearly all actives have a fitted effect of over 50% in size; also: potency is read from the fitted curve at half-maximal effect
In short: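 Quantitative high-throughput screen of the Tox21 10K library in HEK293: cells and RealTime-Glo reagents plated together, compound added at 5 h, luminescence monitored through 40 h at 37 C.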

[13] = A CellTox Green Cytotoxicity Assay to monitor cytotoxicity in HEK293 cells - 0 hour (AID 1224869); also: nearly all actives have a fitted effect of over 50% in size
In short: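 HEK293 cells premixed with CellTox Green dye were seeded at 600 cells/well and left 5 h at 37 C/5% CO2 before pin transfer of 23 nL compound in DMSO. Fluorescence from dye bound to dead-cell DNA was read during 40 h treatment.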

[14] = qHTS RealTime-Glo MT Cell Viability Assay in HepG2 cells - 40 hour (AID 1224870); also: nearly all actives have a fitted effect of over 50% in size; also: potency is read from the fitted curve at half-maximal effect
In short: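 HepG2 cells mixed with RealTime-Glo MT reagents (NanoLuc plus cell-permeant prosubstrate) were seeded at 600 cells/well, incubated 5 h at 37 C/5% CO2, then pinned with compounds in DMSO; nonlytic luminescence tracked viability during 40 h treatment.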

[15] = target: Nuclear receptor subfamily 1 group I member 3 (Homo sapiens) (UniProt Q14994); experiment: qHTS assay to identify small molecule antagonists of the constitutive androstane receptor (CAR) signaling pathway (AID 1224838); also: nearly all actives have a fitted effect of over 40% in size; also: potency is read from the fitted curve at half-maximal effect
Nuclear receptor subfamily 1 group I member 3 (Homo sapiens), sequence (Q14994 whole entry, looked up): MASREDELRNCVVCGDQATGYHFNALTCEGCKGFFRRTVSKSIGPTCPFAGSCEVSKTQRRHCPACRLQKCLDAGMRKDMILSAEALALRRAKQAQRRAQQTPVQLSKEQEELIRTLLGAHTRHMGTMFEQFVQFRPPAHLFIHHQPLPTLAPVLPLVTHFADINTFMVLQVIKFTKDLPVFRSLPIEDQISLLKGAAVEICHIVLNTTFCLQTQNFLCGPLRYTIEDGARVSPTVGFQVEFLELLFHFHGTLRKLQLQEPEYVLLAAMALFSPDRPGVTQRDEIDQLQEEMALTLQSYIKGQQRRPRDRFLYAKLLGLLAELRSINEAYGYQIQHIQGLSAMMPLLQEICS
In short: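 HepG2 cells stably co-transfected with hCAR and a CYP2B6-2.2kb luciferase reporter were seeded 4 h before compound addition at 15 concentrations. Cells were stimulated with 50 nM CITCO (final) for 24 h at 37 C; luciferase luminescence was then read.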

[16] = target: Nuclear receptor subfamily 1 group I member 3 (Homo sapiens) (UniProt Q14994); experiment: qHTS assay to identify small molecule agonists of the constitutive androstane receptor (CAR) signaling pathway (AID 1224839); also: nearly all actives have a fitted effect of over 15% in size; also: potency is read from the fitted curve at half-maximal effect;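 as to activation: HepG2 cells stably carrying human CAR and a CYP2B6 luciferase reporter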
In short: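 In this screen, CAR-driven CYP2B6 promoter activity is measured by luminescence in HepG2-CYP2B6-hCAR cells after 24 h with test compounds and 0.75 uM PK11195 (final concentration).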

[17] = qHTS assay to identify small molecule agonists of the estrogen related receptor signaling pathway with the pleiotropic PPARgamma coactivator (PGC) from Tox21 10K library (AID 1224842); also: nearly all actives have a fitted effect of over 15% in size
In short: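 PGC/ERR reporter cells (NTP line) were seeded 2,000 per well, rested 6 h at 37 C/5% CO2, then pin-dosed with compounds in DMSO for 18 h at 37 C; luciferase read by One-Glo luminescence after 30 min at room temperature.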

[18] = qHTS assay to identify small molecule antagonists of the estrogen related receptor (ERR) signaling pathway from Tox21 library (AID 1224848); also: nearly all actives have a fitted effect of over 50% in size; also: potency is read from the fitted curve at half-maximal effect
In short: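 Screening used an ERR reporter line supplied by NTP, exposed for 18 h at 37 C to library compounds delivered in DMSO. Signal was luciferase luminescence developed with ONE-Glo at room temperature for 30 min.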

[19] = qHTS assay to identify small molecule agonists of the estrogen related receptor (ERR) signaling pathway from Tox21 library (AID 1224849; calls by dose curve; also: nearly all actives have a fitted effect of over 15% in size); settings: ERR reporter cell line, ONE-Glo luciferase, 18 h; at 92.4 µM (top of the series) unless noted
In short: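 ERR reporter cell line (NTP) seeded, rested 6 h at 37 C/5% CO2, then pinned with Tox21 compounds in DMSO. After 18 h at 37 C, ONE-Glo luciferase luminescence was read following 30 min at room temperature.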

[20] = qHTS assay to identify small molecule antagonists of the estrogen related receptor signaling pathway with the pleiotropic PPARgamma coactivator (PGC) from Tox21 10K library (AID 1224841; call rule not given here)
In short: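 PGC/ERR reporter cells were seeded at 2,000 cells/well and held 6 hours at 37 C/5% CO2 before pin-tool addition of compounds in DMSO. After 18 hours at 37 C, One-Glo was added and luminescence read after 30 minutes at room temperature.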

| SMILES | Potency [1] | Potency [2] | Potency [3] | Potency [4] | Potency [5] | Potency [6] | Potency [7] | Potency [8] | Potency [9] | Potency [10] | Potency [11] | Potency [12] | Potency [13] | Potency [14] | Potency [15] | Potency [16] | Potency [17] | Potency [18] | activity change, positive = activation [19] [%] | Potency [20] |
| --- | --- | --- | --- | --- | --- | --- | --- | --- | --- | --- | --- | --- | --- | --- | --- | --- | --- | --- | --- | --- |
| ClC(Cl)C(Cl)(Cl)Cl | inactive | inactive | inactive | inactive | inactive | inactive | inactive | inactive | inactive | inactive | inactive | inactive | inactive | inactive |  |  |  |  |  |  |
| CCN(CC)CCc1c[nH]c2ccccc12 | inactive | inactive | inactive | inactive | inactive | inactive | inactive | inactive | inactive | inactive | inactive |  | inactive |  |  |  |  |  |  |  |
| CN(C)C(=S)SSC(=S)N(C)C | 339 nM (active) and 433 nM (active) and 473 nM (active) | 2.21 µM (active) and 1.26 µM (active) and 1.55 µM (active) | 339 nM (active) and 486 nM (active) and 531 nM (active) | 269 nM (active) and 344 nM (active) and 422 nM (active) | 214 nM (active) and 243 nM (active) and 266 nM (active) |  | 171 nM (active) and 347 nM (active) |  |  | 49.8 µM (active) and 89.8 µM (active) and 49.2 µM (active) | 54.2 µM (active) and 436 nM (active) and 379 nM (active) | 242 nM (active) and 245 nM (active) | inactive | 54.2 µM (active) and 219 nM (active) and 169 nM (active) | 191 nM (active) and 386 nM (active) and 473 nM (active) | inactive |  |  |  |  |
| c1ccc2nc(N3CCNCC3)ccc2c1 | inactive | inactive | inactive | inactive | inactive |  | inactive | inactive |  | inactive | inactive | inactive | inactive | inactive | inactive | inactive |  |  |  |  |
| [F][Sn]([c]1ccccc1)([c]1ccccc1)[c]1ccccc1 | 1.09 µM (active) | 5.03 µM (active) | 1.09 µM (active) | 1.09 µM (active) | 611 nM (active) |  | 549 nM (active) | 1.42 µM (active) |  | 22.5 µM (active) | 436 nM (active) | 436 nM (active) | inactive | 219 nM (active) |  |  | inactive | 545 nM (active) | -81.3 |  |
| Nc1c(Cl)c(Cl)c(Cl)c(Cl)c1Cl | inactive | inactive | inactive | inactive | inactive |  | inactive | inactive | inactive | inactive | inactive |  | inactive | inactive | inactive |  |  |  |  |  |
| Cc1cnc2c(C(=O)O)c(Cl)ccc2c1 | inactive | inactive | inactive |  | inactive |  | inactive | inactive | inactive | inactive | inactive |  | inactive | inactive |  |  | inactive | inactive | -0.863 | inactive |
| [O]=[Cr](=[O])([OH])[O][Cr](=[O])(=[O])[OH] | 13.8 µM (active) and 24.3 µM (active) | inactive |  | 11 µM (active) and 9.67 µM (active) | 3850 nM (active) | inactive | 2.78 µM (active) and 12.3 µM (active) | 101 µM (active) |  | 90.6 µM (active) |  | 4.41 µM (active) and 4.36 µM (active) | inactive |  |  |  |  |  |  |  |
| OCC(Br)CBr (configuration not stated) | inactive | inactive |  | inactive | inactive | inactive | inactive | inactive | inactive | inactive |  | inactive | inactive | inactive | inactive | inactive |  |  |  |  |
| CCN(CC)C(=O)N[C@@H]1C=C2c3cccc4[nH]cc(c34)C[C@@H]2N(C)C1 | inactive | inactive |  | inactive | inactive | inactive | inactive | inactive | inactive | inactive | inactive | inactive | inactive | inactive | inactive |  |  |  |  |  |
| C#CC1(O)CCCCC1 | inactive | inactive | inactive |  | inactive |  | inactive | inactive | inactive | inactive |  | inactive | inactive | inactive |  |  | inactive | inactive | 1.06 | inactive |
| O=[N+]([O-])c1ccc(Cl)c(Cl)c1Cl | inactive | inactive | inactive |  | inactive | inactive | inactive | inactive | inactive |  | inactive |  | inactive | inactive | inactive | inactive | inactive | inactive | -11 | inactive |
| c1csc(-c2ccc(-c3cccs3)s2)c1 | inactive | 2.52 µM (active) | inactive |  | inactive |  | inactive | inactive |  | inactive | inactive | inactive | inactive | inactive | inactive | 13.7 µM (active) |  |  |  |  |
| Nc1nc(N)nc(Cl)n1 | inactive | inactive |  | inactive | inactive | inactive | inactive | inactive | inactive | inactive | inactive | inactive | inactive | inactive | inactive | inactive |  |  |  |  |
| CNN | inactive | inactive | inactive | inactive | inactive |  | inactive | inactive | inactive | inactive | inactive |  | inactive | inactive |  |  |  |  |  |  |
| CSC1=N[C@@](C)(c2ccccc2)C(=O)N1Nc1ccccc1 | inactive | inactive |  | inactive | inactive |  | inactive | inactive | inactive |  |  | inactive | inactive |  | inactive | 19.3 µM (active) |  |  |  |  |
